Structures are written as SMILES. Compounds without any hit were thinned out: in the full panel of roughly 83,000, 20% have a hit.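 Step 1: grow cells in 96-well plates. Step 2: add test compound at a single concentration. Step 3: incubate 48 h. Step 4: record percent growth.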 A number with no mark means an inactive call. Activity calls are given as the source filed them. Rule for the calls: active = growth percent below 10; inactive = the rest.

The values below come from PubChem BioAssay (NCI).

The experiment relates to HL-60(TB) leukemia. Description: NCI-60 one-dose screen, 48 h (100 = growth as untreated, 0 = no growth, -100 = all killed). The settings on record: 10 µM unless noted.
`COc1ccc(NC(=O)c2ccc(-c3ccccc3)cc2)c(C(N)=O)c1`: the growth is 61.7%. Then `CN1CCN(Cc2ccc(NC(=O)c3cncc(C#Cc4cncc5nccnc45)c3)cc2C(F)(F)F)CC1`, with 1.66% (active); and `COc1cccc(/C=C\C(=O)c2ccccc2)c1`, with 43.9%; and `Cn1c(=O)c2[nH]c(CCCc3nc4c([nH]3)c(=O)n(C)c(=O)n4C)nc2n(C)c1=O`, with 109%. Then `CSc1nc2sc3cccc(Cl)c3n2c(=N)c1C#N`, with 91.8%; and `CCN(CC)CCCC(C)Nc1c(-c2ccccc2)cnc2cc(Cl)ccc12` (stereo not given), with 56.3%. With `CCOC(=O)CSC(=S)SCC(=O)OCC` the figure was 103%; with `C=CCOc1ccc(Cl)cc1Cl`, 20.5%; with `CCOC(=O)/C=C1\S/C(=N\Nc2cc(=O)[nH]c3ccccc23)N(c2ccccc2)C1=O`, 99.1%. For `COc1ccc2nc3cc(Cl)ccc3c(N3CCN(c4nccc(NCc5ccccc5)n4)CC3)c2c1`, the growth is 61.7%. On to `COc1cc(-c2c3c(cn2S(=O)(=O)c2ccccc2)-c2nc(N)sc2CC3)cc(OC)c1OC`, for which the growth was 13.2%. Then `COc1cc(C2CC(=O)Nc3c2ccc2ccccc32)cc(Br)c1OC` (stereo not given), with -15.2% (active); and `CC1(C)CC2=C3C=C[C@@H]4[C@@]5(C)CC[C@H](O)C(C)(C)[C@@H]5CC[C@@]4(C)[C@]3(C)CC[C@@]2(C(=O)O)CC1=O`, with 39%. Then `COc1ccc(C(O)(CCC(C)C)C(CN2CCOCC2)c2ccc(Cl)cc2)cc1` (stereo not given), with 20.9%; and `NC(=S)Nc1cccc(O)c1`, with 98.6%. Then `CCN(CC)CCCCCCCCNc1c2ccc(Cl)cc2nc2ccc(OC)cc12`, with -53.2% (active); and `Nn1c(SCC(=O)Nc2ccc(Cl)cc2)nnc1-c1cc(F)c(Cl)cc1Cl`, with 84.5%; and `CCCc1cccc(CCC)c1NC(=O)Nc1cc(Cl)cc(Cl)c1`, with 101%. For `CCCC(OC(C)=O)c1ccc2c(c1)OCO2` (stereo not given), the growth was 98.7%. In the case of `O=C(CCCCCCc1nc2ccc(Br)cc2[nH]1)NO`, the growth is 2.12% (active). Turning to `CC(=O)O[C@H]1CC[C@]2(C)[C@H]3CC[C@@H]4[C@H]5[C@H](C(C)C)CC[C@]5(C(=O)OCC(CO)(CO)N=C(N)N)CC[C@@]4(C)[C@]3(C)CC[C@H]2C1(C)C`, the growth was -24.7% (active). Then `COc1ccccc1N1C(=N)S/C(=C\c2ccc(OCc3ccccc3F)cc2)C1=O`, with 112%; and `CCN=Cc1c(O)c(O)c(C(C)C)c2cc(C)c(-c3c(C)cc4c(C(C)C)c(O)c(O)c(C=NCC)c4c3O)c(O)c12`, with 27.3%.

On to `N#Cc1c(-c2ccc(F)cc2)nc(N/N=C/c2cccc(O)c2)nc1N1CCOCC1`, for which the growth was 47.2%.

Turning to `O=C(COc1cc(O)c2c(=O)cc(-c3ccccc3)oc2c1)Nc1ccccc1`, the growth is 74.5%.

Regarding `CC1CCCN(CCCCCOc2ccc3oc4ccc(Cl)cc4c(=O)c3c2)C1` (stereo not given), the growth is 48.6%. With `CCn1cc(C(=O)N/N=C/c2cccc(F)c2)c(=O)c2cc(F)c(N3CCNC(C)C3)c(F)c21` (stereo not given), the growth is 65.5%.

For the molecule `O=C(Nc1ccc(N=Cc2ccccc2O)cc1)NC1C=c2ccccc2=CC1` (stereo not given), the growth was 79.4%. With `CCC1S/C(=N\N=C(/C)c2cc3ccccc3o2)N(c2ccccc2)C1=O` (stereo not given) the figure was -93.7% (active); with `O=C(c1ccccc1)C(Br)[N+](=O)[O-]` (stereo not given), 62.3%; with `O=C(Nc1ccc(-n2cc(-c3ccncc3)c(-c3ccc(O)c(Cl)c3)n2)cc1)c1cc(C(F)(F)F)cc(C(F)(F)F)c1`, 84.4%. With `Cc1ccccc1NC(=O)NC(CC(N)=O)c1ccc2c(c1)nc(-c1cccc(Oc3ccc(C(C)(C)C)cc3)c1)n2CCCN1CCCCC1C` (stereo not given), the growth is -3.28% (active). Then `COc1ccc2nc3cc(Cl)ccc3c(NCCN)c2c1`, with -51.5% (active); and `O=C(/C=C/c1ccc([N+](=O)[O-])cc1)c1cccc(Nc2nc(Nc3ccccc3)nc(Nc3ccccc3)n2)c1`, with 85.1%; and `COc1ccc(CN2C(=O)OC(C)(COC(C)=O)C2=O)cc1` (stereo not given), with 101%.

Consider `C=C(C)[C@@H]1CC[C@]2(C(=O)O)CC[C@]3(C)[C@H](CC[C@@H]4[C@@]5(C)C[C@@H](CC#Cc6ccc(C(F)(F)F)cc6)[C@H](O)C(C)(C)[C@@H]5CC[C@]43C)[C@@H]12`, for which the growth is 7.01% (active). Then `[O-][n+]1c(Cl)cc(Cl)c2ccccc21`, with 84.9%; and `O=C1C(=O)c2c(nc3ncccn23)-c2ccccc21`, with -51% (active). For the molecule `CC(C)(C)[Si](C)(C)OC1[C@@H](CNC(=O)NC(=O)CCl)O[C@@H](n2cnc3c(N)ncnc32)[C@H]1O[Si](C)(C)C(C)(C)C` (stereo not given in full), the growth was -64.2% (active). `Cn1c(=O)n(C)c2cc(CNCCNc3ccnc4cc(Cl)ccc34)ccc21`: the growth is 35.4%.
